What all share (assay): peptide microarray binding signal (635 nm), min-max normalized on array (fraction of array maximum); higher = stronger binding
Holding throughout (conditions): peptide region: H3 20-32

The target of assay [1] is T1, HaloTag-ATRX ADD domain (163-292).
T1 chain: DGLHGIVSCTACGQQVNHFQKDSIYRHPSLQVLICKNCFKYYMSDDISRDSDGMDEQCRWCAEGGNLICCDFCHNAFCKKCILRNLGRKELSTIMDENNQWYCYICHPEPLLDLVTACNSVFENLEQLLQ
In outline:
(§1)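 Triplicate spots of histone 13-mer peptide–cellulose conjugates with a Cy3 tracer were printed on nitrocellulose and probed for 1 h at 4°C with biotin-labelled HaloTag reader fusions (10 nM to 1 μM) plus streptavidin-Alexa Fluor 647 or rabbit histone antibodies (1:10,000 to 1:2,000) plus anti-rabbit Alexa 647. An Axon GenePix 4000B read the 635 nm channel. Binding signal is the spot-triplicate mean intensity after min-max scaling within each library.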

Assay [2] concerns the target HaloTag-ING2 PHD (mouse Ing2 200-280). In short, it runs like this: as §1
The target of assay [3] is anti-H3K4me3 antibody ab8580. In short, it runs like this: as §1
The target in assay [4] is anti-H3K9me3 antibody ab8898. In short, it runs like this: as §1
Where [5] appears, read: peptide modifications: H3R26me2s H3K27ac, binder concentration: 1:2,000 dilution.
The mark [6] stands for this setting: peptide modifications: H3R26me2s H3K27ac, binder concentration: 1:10,000 dilution.
Where [7] appears, read: peptide modifications: H3R26me2a, binder concentration: 1:2,000 dilution.
The mark [8] stands for this setting: peptide modifications: H3R26me2a, binder concentration: 1:10,000 dilution.
The mark [9] stands for this setting: peptide modifications: H3R26me2s H3K27me1, binder concentration: 1:2,000 dilution.
[10] abbreviates: peptide modifications: H3R26me2s H3K27me1, binder concentration: 1:10,000 dilution.
The mark [11] stands for this setting: peptide modifications: H3S28ph, binder concentration: 1:2,000 dilution.
[12] abbreviates: peptide modifications: H3S28ph, binder concentration: 1:10,000 dilution.
Where [13] appears, read: peptide modifications: H3T22ph, binder concentration: 1:2,000 dilution.
Setting [14] is: peptide modifications: H3T22ph, binder concentration: 1:10,000 dilution.

± gives the standard deviation.

LATKAARKSAPAT [H3 20-32 L A T K A A Rme2s Kac S A P A T]: the “peptide microarray binding signal” value in assay [1] (peptide modifications: H3R26me2s H3K27ac, binder concentration: 50 nM) was found to be 0.00495 ± 0.00035; in assay [1] (peptide modifications: H3R26me2s H3K27ac, binder concentration: 500 nM), 0.00714 ± 0.00025; in assay [2] (peptide modifications: H3R26me2s H3K27ac, binder concentration: 10 nM), 0.0155 ± 0.00088; in assay [2] (peptide modifications: H3R26me2s H3K27ac, binder concentration: 100 nM), 0.0127 ± 0.00058; in assay [3] (setting [5]), 0.00574 ± 0.0007; in assay [3] (setting [6]), 0.00491 ± 7.1e-05. In addition, the entries for the “peptide microarray binding signal” value in assay [4] (setting [5]) and in assay [4] (setting [6]) were 0.0064 ± 0.0001 and 0.00715 ± 0.0006, respectively.
Take LATKAARKSAPAT [H3 20-32 L A T K A A Rme2a K S A P A T]: the “peptide microarray binding signal” value in assay [1] (peptide modifications: H3R26me2a, binder concentration: 50 nM) is 0.00357 ± 0.0001; in assay [1] (peptide modifications: H3R26me2a, binder concentration: 500 nM), 0.00624 ± 0.00038; in assay [2] (peptide modifications: H3R26me2a, binder concentration: 10 nM), 0.00806 ± 0.00052; in assay [2] (peptide modifications: H3R26me2a, binder concentration: 100 nM) it was 0.0122 ± 0.0012; in assay [3] (setting [7]) it was 0.00525 ± 0.00065; in assay [3] (setting [8]) it was 0.004907 ± 3.6e-05. Further, the “peptide microarray binding signal” value stood at 0.00334 ± 0.00044 in assay [4] (setting [7]) and 0.00294 ± 6.7e-05 in assay [4] (setting [8]).
With LATKAARKSAPAT [H3 20-32 L A T K A A Rme2s Kme S A P A T], the “peptide microarray binding signal” value was determined as 0.00511 ± 6.7e-05 in assay [1] (peptide modifications: H3R26me2s H3K27me1, binder concentration: 50 nM); 0.00771 ± 0.00038 in assay [1] (peptide modifications: H3R26me2s H3K27me1, binder concentration: 500 nM); 0.0191 ± 0.00015 in assay [2] (peptide modifications: H3R26me2s H3K27me1, binder concentration: 10 nM); 0.02409 ± 0.00015 in assay [2] (peptide modifications: H3R26me2s H3K27me1, binder concentration: 100 nM); 0.00608 ± 0.0005 in assay [3] (setting [9]); 0.00845 ± 0.00053 in assay [3] (setting [10]). The “peptide microarray binding signal” value was 0.00384 ± 0.00014 in assay [4] (setting [9]) and 0.00283 ± 4.9e-05 in assay [4] (setting [10]).
As to LATKAARKSAPAT [H3 20-32 L A T K A A R K Sph A P A T], the “peptide microarray binding signal” value is 0.013 ± 0.00031 in assay [1] (peptide modifications: H3S28ph, binder concentration: 50 nM); 0.00843 ± 0.0004 in assay [1] (peptide modifications: H3S28ph, binder concentration: 500 nM); 0.01074 ± 4.2e-05 in assay [2] (peptide modifications: H3S28ph, binder concentration: 10 nM); 0.0104 ± 0.00034 in assay [2] (peptide modifications: H3S28ph, binder concentration: 100 nM); 0.001057 ± 8.9e-06 in assay [3] (setting [11]); 0.00126 in assay [3] (setting [12]). Further, the “peptide microarray binding signal” value in assay [4] (setting [11]) came out at 0.00116 ± 2.3e-05; in assay [4] (setting [12]), 0.00144 ± 2.8e-05.
Consider LATKAARKSAPAT [H3 20-32 L A Tph K A A R K S A P A T], for which the “peptide microarray binding signal” value in assay [1] (peptide modifications: H3T22ph, binder concentration: 50 nM) worked out at 0.00339 ± 3.7e-05; in assay [1] (peptide modifications: H3T22ph, binder concentration: 500 nM), 0.00638 ± 0.00025; in assay [2] (peptide modifications: H3T22ph, binder concentration: 10 nM) it was 0.0046 ± 6.2e-05; in assay [2] (peptide modifications: H3T22ph, binder concentration: 100 nM), 0.00772 ± 0.00064; in assay [3] (setting [13]) it was 0.001548 ± 1.2e-05; in assay [3] (setting [14]) it was 0.00194 ± 3.1e-05. The “peptide microarray binding signal” value came out at 0.00068 ± 2.1e-05 in assay [4] (setting [13]) and 0.00115 ± 2e-05 in assay [4] (setting [14]).

For the origin of these results see the supplement of paper PMC4022240.
